The full list was thinned out, with hits kept by preference.
Pf Dd2 inh: qHTS Primary assay for Inhibitors of Plasmodium falciparum Dd2 growth in vitro. P. falciparum Dd2 growth, SYBR Green, 72 h. 120,000 compounds, 4.3% hits. AID 1347417, 2020. Potency, µM (top dose mostly 28.9 µM), for the others: at the top dose activity, negative = inhibition, usual class: inhibitors; active means well fitted inhibition curve with a large enough effect;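 further: plate controls were DMSO vehicle for no effect and reference drug for full effect; nearly all actives have a fitted effect of over 65% in size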
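Readout: SYBR Green fluorescence, 485 nm excitation, 535 nm emission, after ~16 h lysis at 37C. Before that, Dd2-infected red cells (2.5% hematocrit) grew 72 h with compound, 29 uM top final concentration.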
An asterisk follows results filed as active; [ ] = dose if it differs, or a comment. Potency means the concentration at half of the fitted maximal effect.

CC(C)CN1C(=O)COC[C@@H]1[C@H](O)c1ccc(NC(=O)C2CCCC2)cc1 was read as Pf Dd2 inh -5%[44.1 µM].
Screening COc1cccc(C2C(C(=O)Nc3ccccc3)=C(C)Nc3nnnn32)c1OC (configuration not stated) returned Pf Dd2 inh -25%.
Screening Cc1ccccc1-c1nc2cc(NC(=O)Cc3ccc(Cl)cc3)ccc2o1 returned Pf Dd2 inh 3%.
CN(C)CC(=O)N1Cc2ccccc2CC2(CCCN(CC3CCNCC3)C2)C1 (configuration not stated) was read as Pf Dd2 inh 20%.
For Cc1noc(-c2cn(C3CCN(C(=O)c4ccc[nH]4)CC3)nn2)n1 the results were Pf Dd2 inh inactive.
COc1cc(OC)cc(C(=O)NCC2CCCN(C/C=C/c3ccccc3OC)C2)c1 (configuration not stated) was read as Pf Dd2 inh 8.9µM*.
`CCOc1ccc(CN2CCc3nc(N(C)C)[nH]c(=O)c3CC2)cc1` gave Pf Dd2 inh inactive[5.79 µM].
COc1ccc(N2CC(c3noc(-c4ccc(C)c(C)c4)n3)CC2=O)cc1OC (configuration not stated) was read as Pf Dd2 inh 24%.
`O=C(C1CCCC1)N1CCC2(CC1)NCc1ccccc1NC2=O` gave Pf Dd2 inh 14%.
Screening COc1ccc(C2Cn3cnc(C(=O)N4CCC(C(=O)Nc5cccc(F)c5)CC4)c3CO2)cc1 (configuration not stated) returned Pf Dd2 inh -26%.
`Cc1onc(-c2ccccc2Cl)c1C(=O)N1CCCC2(CNC(=O)O2)C1` (configuration not stated) gave Pf Dd2 inh 5%.
`COCCCNc1nc2c(S(=O)(=O)c3ccc(C)cc3)nnn2c2ccccc12` gave Pf Dd2 inh 0%.
Screening Cc1cc(C)n(CCC(=O)NCC2CCN(c3cc(-c4ccc(Cl)cc4)[nH]n3)CC2)n1 returned Pf Dd2 inh -14%.
CCN(CC)C(=O)c1sc2c(c1C)c(=O)n(-c1ccccc1)c(=O)n2Cc1c(C)cc(C)cc1C was read as Pf Dd2 inh 10µM*.
O=C1NC2(Cc3ccccc31)CN(C(=O)c1ccc3c(c1)OCO3)C2 was read as Pf Dd2 inh -5%.
For O=C([C@H]1C[C@@H](O)[C@H](O)[C@@H]2N=C(Nc3cccc(C(F)(F)F)c3)S[C@@H]21)N1CCOCC1 the results were Pf Dd2 inh -12%.
Cc1ccc(F)cc1S(=O)(=O)N(C)CC1CCOC1 (configuration not stated) was read as Pf Dd2 inh inactive[5.79 µM].
For Cn1nc(C(=O)N2CCCn3nc(CO)cc3C2)c2ccccc2c1=O the results were Pf Dd2 inh -4%.
Screening COCCNC(=O)N1CCc2nc(N3CCN(C)CC3)sc2C1 returned Pf Dd2 inh -21%.
For CCN(CC)C1(Cc2cc(CN(C)Cc3ccccc3)on2)COC1 the results were Pf Dd2 inh inactive.
C[C@@H]1CN(C(=O)CCCc2ccccc2)C[C@@]1(O)C1CC1 was read as Pf Dd2 inh -5%.
`CNC(=O)c1c(NC(=O)c2ccc(S(=O)(=O)N3CCCCC3C)cc2)sc2c1CCC2` (configuration not stated) gave Pf Dd2 inh inactive.
For COc1ccc(CNC(=O)C[C@@H]2CCNC[C@@H]2Cc2cc(CC3CCCCC3)on2)cc1 the results were Pf Dd2 inh 11µM*.
For COC(=O)CO[C@@H]1CO[C@H]2[C@@H]1OC[C@@H]2NC(=S)Nc1cc(C)cc(C)c1 the results were Pf Dd2 inh inactive.
Screening O=C(c1ccccc1)N1CCCC2(C1)Nc1cccnc1NC2=NCc1ccccc1 (configuration not stated) returned Pf Dd2 inh -19%[5.79 µM].
O=C(O)c1ccc2c(c1)N(Cc1ccc(F)cc1Cl)C(=O)c1ccccc1S2 was read as Pf Dd2 inh inactive.
`CCNC(=O)[C@@H]1C[C@H](NC(=O)c2oc(C)nc2C)CN1Cc1nc(C)no1` gave Pf Dd2 inh -4%.
CC(C)NC(=O)C1c2ccccc2C(=O)N(C2CCCC2)C12CCCC2 (configuration not stated) was read as Pf Dd2 inh 11%.
For O=C(Nc1ccc(F)cc1)c1cc(-c2ccc[nH]2)n[nH]1 the results were Pf Dd2 inh inactive.
For O=C(NCCCn1ccnc1)c1nc(-c2ccccc2)cc2[nH]ccc12 the results were Pf Dd2 inh 11µM*.
Cc1cccc(-n2nnnc2S(C)(=O)=O)c1 was read as Pf Dd2 inh 11µM*.
Cc1cc(Cn2cc3c4c(cccc42)[C@H](CC(C)C)N[C@H](C(=O)NCCN2CCOCC2)C3)no1 was read as Pf Dd2 inh -6%.
COCCNC(=O)c1c(C)noc1-c1cc(OC)c(OC)c(OC)c1 was read as Pf Dd2 inh -9%.
For Cc1ccc(C)c(N2CCN(c3nc4ccccc4c(=O)n3-c3ccccc3)CC2)c1 the results were Pf Dd2 inh inactive.
CCCN(CCC)CC(O)Cn1cc(/C=C/C(=O)c2ccc(C)cc2)c2ccccc21 (configuration not stated) was read as Pf Dd2 inh 1.1µM*.
COc1ccc(C(=O)NC2CCN(c3cnn(CC4CC4)c(=O)c3)CC2)cc1F was read as Pf Dd2 inh -26%.
Screening CCOc1cc(-c2noc(-c3ncn4c3COC(c3ccc(OC)cc3)C4)n2)ccc1OC (configuration not stated) returned Pf Dd2 inh 2.5µM*.
`CC(C)CC(=O)NCC1Cn2cccc2C(=O)N1C` (configuration not stated) gave Pf Dd2 inh 23%.
CN(Cc1ccccc1C(F)(F)F)S(=O)(=O)NCc1ccccc1 was read as Pf Dd2 inh -17%.
For CCOC(=O)c1c(C)[nH]c(C)c1S(=O)(=O)NCC(=O)Nc1cc(Cl)ccc1OC the results were Pf Dd2 inh 0%.
Screening Cc1ccc(-c2nnc(Nc3ccc(Br)cc3)c3ccccc23)cc1S(=O)(=O)NCC1CCCO1 (configuration not stated) returned Pf Dd2 inh 10µM*.
Screening CCCCN(CCCNC(=O)c1cc(Nc2ccc(OC)c(OC)c2)nc2ccccc12)Cc1ccccc1 returned Pf Dd2 inh 2.2µM*.
`O=c1oc2ccc(Br)cc2cc1-c1csc(-c2ccccc2)n1` gave Pf Dd2 inh 23%.
`Cc1ccc([S+](=O)([O-])N2CCC(c3nn(-c4ccc(F)cc4)c(=O)[nH]3)CC2)cc1` gave Pf Dd2 inh 8.9µM*.
`COc1ccc(CNC(=O)c2cnn(-c3ccc(OC)cc3)c2C2CCN(C(=O)OC(C)(C)C)CC2)cc1` gave Pf Dd2 inh -23%.
For CCC1CCc2nc3sc(C(=O)Nc4ccc(F)c(Cl)c4)c(N)c3cc2C1 (configuration not stated) the results were Pf Dd2 inh -7%.
COc1cccc(NC(=O)CCC2CCN(C(=O)c3ccccc3)CC2)c1 was read as Pf Dd2 inh -25%.
Screening COc1ccc(C(=O)N[C@H]2CC[C@]3(C)CCC([C@H](C)C(=O)NCCN4CCOCC4)[C@H](O)[C@H]3[C@@H]2C)cc1 (some centres not stated) returned Pf Dd2 inh -3%.
`CCc1ccc(Nc2nc(-c3cc4cccc(OC)c4oc3=O)c(CC)s2)cc1` gave Pf Dd2 inh 11µM*.
Screening Cn1cc(CN2CCCC2c2ccccn2)c(-c2ccc(Oc3ccccc3)cc2)n1 (configuration not stated) returned Pf Dd2 inh 7.1µM*.
Cc1nnnn1CCC(=O)N[C@H]1[C@H]2CCO[C@H]2[C@@H]1N1CCCCC1 was read as Pf Dd2 inh -6%.
